Source: PubChem BioAssay (NCI)
The panel holds about 79,000 compounds, 15% with a hit somewhere; the sample as a whole holds those more often. Calls of active or inactive are those of the source. No stated cut-off is given here; in the data, active means growth inhibition above about 70%; inactive means the rest.

Experiments:
[1] = NCI Yeast Anticancer Drug Screen. Data for the rad50 strain (AID 155);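 further: 0% = growth of vehicle-only cultures of the same strain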; settings: S. cerevisiae rad50 strain growth inhibition; at 50.0 µM; stronger effect = higher value
Procedure, shortened: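 Cells are treated with compound, grown, and their growth is then scored against vehicle-only cultures of the same repair-deficient yeast strain.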

[2] = NCI Yeast Anticancer Drug Screen. Data for the mec2-1 strain (AID 157); settings: S. cerevisiae mec2-1 strain, at 50.0 µM, stronger effect = higher value
Procedure, shortened: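 Readout is yeast growth inhibition, normalised to vehicle-treated controls, in the mec2-1 strain exposed to compound.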

[3] = NCI Yeast Anticancer Drug Screen. Data for the sgs1 mgt1 strain (AID 161);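 further: 0% = growth of cultures given vehicle only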; settings: S. cerevisiae sgs1 mgt1 strain, at 50.0 µM, stronger effect = higher value
Procedure, shortened: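 Growth of a repair-deficient yeast mutant was monitored after compound treatment and expressed as inhibition relative to vehicle-treated cultures.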

[4] = NCI Yeast Anticancer Drug Screen. Data for the cln2 rad14 strain (AID 165);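 further: 0% = growth equal to vehicle treated cultures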; settings: S. cerevisiae cln2 rad14 strain, at 50.0 µM, stronger effect = higher value
Procedure, shortened: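 Relative to vehicle controls, growth inhibition of compound-treated cln2 rad14 yeast was recorded.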

[5] = NCI Yeast Anticancer Drug Screen. Data for the bub3 strain (AID 167); settings: S. cerevisiae bub3 mutant strain, at 50.0 µM, stronger effect = higher value
Procedure, shortened: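 Part of a panel of yeast mutants defective in DNA damage repair or cell cycle regulation. Each strain is grown with compound, and inhibition is calculated relative to solvent-treated cultures.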

[6] = NCI Yeast Anticancer Drug Screen. Data for the mlh1 rad18 strain (AID 175); settings: S. cerevisiae mlh1 rad18 strain growth inhibition; at 50.0 µM; stronger effect = higher value
Procedure, shortened: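 Test agents were incubated with a yeast strain of defined genotype (DNA damage repair defect). Inhibition of growth was derived by comparison with vehicle-exposed cultures.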

Measured: growth inhibition

COc1ccc(CC2c3cc(OC)c(OC)cc3CCN2C(=O)c2ccccc2)cc1OC (stereo unspecified)
inactive: [1] 10% | [2] -18.9% | [3] 9.5% | [4] 16.3% | [5] 10.7% | [6] 1.45%

O=C1OCC(Cc2ccc3c(c2)OCO3)[C@H]1Cc1ccc(O)cc1 (stereo partly specified)
inactive: [1] 1.45% | [2] -18% | [3] 17.6% | [4] 21.9% | [5] 19.3% | [6] -5.9%

C(=N/NC(=N/N=C/c1ccccc1)N/N=C/c1ccccc1)/c1ccccc1
inactive: [1] 28.8% | [2] 23.1% | [3] 46.6% | [4] 28.3% | [5] 5.65% | [6] 24.1%

ClCC1COC(CCc2ccccc2)O1 (stereo unspecified)
inactive: [1] 18.4% | [2] -3.5% | [3] -10.9% | [4] 64.2% | [5] 3.1% | [6] 7.7%

CN1CCN(C)c2nc3ccccc3nc21
inactive: [1] 0.2% | [2] 3% | [3] 1.8% | [4] -12.1% | [5] -6.85% | [6] -7.05%

Cc1cc([N+](=O)[O-])c(NCCOC(=O)c2ccc([N+](=O)[O-])cc2)c([N+](=O)[O-])c1
inactive: [1] -24.1% | [2] -6.55% | [3] -10.9% | [4] -69.2% | [5] 2.8% | [6] -10.7%

COc1cc2c(cc1OC)C(C(CBr)CBr)N(C1CCCC1)CC2 (stereo unspecified)
inactive: [1] -8.2% | [2] -15.3% | [3] 13.6% | [4] -19.9% | [5] -12.4% | [6] 11.6%

Nc1cc(Cl)ccc1S(=O)(=O)O
inactive: [1] -7.1% | [2] -1.8% | [3] 2.1% | [4] -48.8% | [5] -15.1% | [6] -4.4%

O=C(CI)NCC(O)CNC(=O)CI
inactive: [1] 16.9% | [2] 13.9% | [3] 18% | [4] 27.6% | [5] 9.2% | [6] 36.5%

CCCCCCCCCCCCS(=O)(=O)CC(=O)O
inactive: [1] -8.65% | [2] 7.9% | [3] 8.15% | [4] -84.2% | [5] 29.4% | [6] 9.05%

Cc1ccc(N=Nc2ccc(C)cc2NC(=O)CCl)cc1
inactive: [1] -17.7% | [2] -15.8% | [3] -21.9% | [4] -21.9% | [5] 3.2% | [6] -15.2%

CCCc1[nH]n(-c2ccccc2)c(=O)c1N=Nc1ccc(Cl)cc1
inactive: [1] -4.25% | [2] -6.65% | [3] -9.95% | [4] -5.1% | [5] -7.6% | [6] -0.8%

c1ccc2c(c1)CCN2CCN1CCc2ccccc21
inactive: [1] 9.4% | [2] -12.4% | [3] 20.1% | [4] -7.6% | [5] 40.2% | [6] 11.6%

CCOC(=O)NC(=O)c1cn(CCN2CCN(C(=O)NCCCCCCNC(=O)N3CCN(CCn4cc(C(=O)NC(=O)OCC)c(=O)[nH]c4=O)CC3)CC2)c(=O)[nH]c1=O
inactive: [1] -12.3% | [2] 14.7% | [3] -8.95% | [4] -18.6% | [5] -0.75% | [6] -11.6%

Cc1cc(NC(=O)NCCCCCCNC(=O)Nc2cc(C)on2)no1
inactive: [1] 4.95% | [2] 1.2% | [3] 1.7% | [4] -7.75% | [5] 14.6% | [6] 0.35%

CCCCCCCC1CCCC1=O (stereo unspecified)
inactive: [1] -32.1% | [2] -53.6% | [3] -37.8% | [4] 5.7% | [5] -31.8% | [6] -0.8%

CCN(Cc1cccc(S(=O)(=O)O)c1)c1ccc(C(=C2C=CC(=[N+](CC)Cc3cccc(S(=O)(=O)O)c3)C=C2)c2ccc(O)cc2S(=O)(=O)O)cc1
inactive: [1] -115% | [2] -127% | [3] -71.2% | [4] -110% | [5] -136% | [6] -137%

COc1cc(C)cc2c(-c3c(O)cc(O)c4c3CC(C)N[C@H]4C)cc(-c3cc(-c4c(O)cc(O)c5c4CC(C)N[C@H]5C)c4cc(C)cc(OC)c4c3O)c(O)c12 (stereo partly specified)
inactive: [1] 15.2% | [2] -20.4% | [3] 7.9% | [4] 18.9% | [5] -13.9% | [6] 16.5%

NC(=O)CCP(=O)(CCC(N)=O)CCC(N)=O
inactive: [1] 3.8% | [2] -2.3% | [3] 1.2% | [4] 0.8% | [5] -2.95% | [6] 2.4%

CC(NC(=O)C(CC(=O)OCc1ccccc1)NC(=O)OCc1ccccc1)c1ccccc1 (stereo unspecified)
inactive: [1] 9.5% | [2] -20.5% | [3] 9.15% | [4] -21.6% | [5] -17.4% | [6] -1.3%

CC1(C)C=C(C(Cl)c2ccccc2)C(=O)c2ccccc21 (stereo unspecified)
inactive: [1] -1% | [2] 6.6% | [3] 0% | [4] -4.6% | [5] -3.7% | [6] -7.15%

CCC1=C(C(C)=O)[C@@H]2CCCCC(C(=O)OC)[C@@H]2C1=O (stereo partly specified)
inactive: [1] -38.7% | [2] -20.3% | [3] -20.8% | [4] 19.7% | [5] 8.65% | [6] -3.7%

O=C(NCCc1ccccc1)c1ccc2ccccc2n1
active: [5] 87.5% | [6] 84.5%
inactive: [1] 65.3% | [2] 53.3% | [3] 63.7% | [4] 52.1%

CCN(CC)Cc1cc(N=Nc2ccc3c(c2)c2ccccc2n3CC)c2ccccc2c1O
inactive: [1] 20% | [2] 10.9% | [3] 11.2% | [4] 12.6% | [5] -5.5% | [6] 2.25%

COC1OC(CO)C(O)C(NC(=O)OCc2ccccc2)C1O (stereo unspecified)
inactive: [1] 2.6% | [2] -1.7% | [3] 3.05% | [4] -46.1% | [5] 1.1% | [6] -13.4%

O=C(Nc1ccccc1C/C(=N/O)c1ccc2c(c1)OCO2)c1ccccc1
inactive: [1] 51.5% | [2] 0.4% | [3] 54.1% | [4] -32% | [5] 3.55% | [6] 23.4%

O=C(Nc1ccc(S(=O)(=O)NC2CCCCC2)cc1)Oc1ccc([N+](=O)[O-])cc1
inactive: [1] 32.5% | [2] 3.55% | [3] 18.4% | [4] 10.8% | [5] 8.4% | [6] 19.4%

O=C=Nc1ccc(Cl)c(Cl)c1
inactive: [1] -19.9% | [2] -29.4% | [3] -43% | [4] -9.1% | [5] -13.7% | [6] -19.1%

CN(C)c1nc(N(C)C)c2cnn(C)c2n1
inactive: [1] 21.7% | [2] 3.7% | [3] 20.9% | [4] -15.8% | [5] -2.7% | [6] -29.8%

CC12CS(=O)(=O)CC1O2 (stereo unspecified)
inactive: [1] 1.65% | [2] 3.25% | [3] 2.2% | [4] 1.9% | [5] 2.2% | [6] -13.4%

OCC(CBr)(CBr)CBr
inactive: [1] 2.45% | [2] -2% | [3] 8.25% | [4] 19.3% | [5] 4.45% | [6] -3.85%

COC1CC(NC(=O)C(F)(F)F)C(O)C(CNC(=O)C(F)(F)F)O1 (stereo unspecified)
inactive: [1] -32.5% | [2] 17.2% | [3] -3.55% | [4] -14% | [5] 16.1% | [6] 19.4%

O=C(NC1(C(=O)O)CCCC1)c1ccccc1
inactive: [1] -34.5% | [2] -27.2% | [3] -12.7% | [4] -31.7% | [5] -4.35% | [6] 0.7%

CSc1nc(N)cc(Cl)n1
inactive: [1] 7.75% | [2] -25.5% | [3] -12.4% | [4] 5.85% | [5] -1.9% | [6] -9.7%

CCN(CC)CCC1(C(N)=O)Cc2ccccc2N(CC)c2ccccc21 (stereo unspecified)
inactive: [1] 13.6% | [2] 10.6% | [3] 8.7% | [4] -2.6% | [5] 6.4% | [6] 1.85%

CC(O)C1NC(=S)N(c2ccccc2)C1=O (stereo unspecified)
inactive: [1] 17.4% | [2] 21% | [3] 20.8% | [4] -20.2% | [5] -14.4% | [6] 46%

COC12COC(=O)C1C(c1ccc3c(c1)OCO3)c1cc3c(cc1O2)OCO3 (stereo unspecified)
inactive: [1] 21.8% | [2] -0.6% | [3] 11.5% | [4] 8.95% | [5] 17.4% | [6] -4.7%

C1CSCCSCCSCCSC1
inactive: [1] -8.05% | [2] -24.4% | [3] -13.7% | [4] -18.3% | [5] 31.9% | [6] -25.4%

COC(=O)C(Cc1[nH]c(N=Nc2ccc(Br)cc2)nc1N=Nc1ccc(Br)cc1)NC(C)=O (stereo unspecified)
inactive: [1] 43% | [2] -1% | [3] 27.1% | [4] -11.1% | [5] -3.55% | [6] -5.25%

C=C1C(=O)OC2CC(C)C3CC(O)OC(OCC)C3(C)CC12 (stereo unspecified)
inactive: [1] 24.1% | [2] 20.3% | [3] 12.4% | [4] 22.8% | [5] 32.2% | [6] -16.8%

Cn1c(NC(=O)C(=O)NC23CC4CC(CC(C4)C2)C3)nc2ccccc21
inactive: [1] -1.9% | [2] -11.4% | [3] -9.7% | [4] 5.8% | [5] -7.25% | [6] 8.55%
